A selection: hits, their analogues and other compounds. The true share with any hit is near 1.6%.
KCNQ2 pot – KCNQ2 (rat) channel potentiation | O88943 | CHO-K1 KCNQ2, FluxOR thallium flux fluorescence; hits give high values | B-score at 10 µM | 310,000 tested, 0.54% active;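 active = fluorescence ratio B-score at least 3 SD of library B-scores, with initial fluorescence B-score within 3 of them, cut at about 5.3 in these data; same plate scores as AID 2156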;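 also: B-score of peak minus minimum over baseline fluorescence ratio after K+ and Tl+ stimulus; positive B-score means potentiation of KCNQ2 with more thallium influx and brighter signal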
Target sequence (O88943 whole entry, looked up): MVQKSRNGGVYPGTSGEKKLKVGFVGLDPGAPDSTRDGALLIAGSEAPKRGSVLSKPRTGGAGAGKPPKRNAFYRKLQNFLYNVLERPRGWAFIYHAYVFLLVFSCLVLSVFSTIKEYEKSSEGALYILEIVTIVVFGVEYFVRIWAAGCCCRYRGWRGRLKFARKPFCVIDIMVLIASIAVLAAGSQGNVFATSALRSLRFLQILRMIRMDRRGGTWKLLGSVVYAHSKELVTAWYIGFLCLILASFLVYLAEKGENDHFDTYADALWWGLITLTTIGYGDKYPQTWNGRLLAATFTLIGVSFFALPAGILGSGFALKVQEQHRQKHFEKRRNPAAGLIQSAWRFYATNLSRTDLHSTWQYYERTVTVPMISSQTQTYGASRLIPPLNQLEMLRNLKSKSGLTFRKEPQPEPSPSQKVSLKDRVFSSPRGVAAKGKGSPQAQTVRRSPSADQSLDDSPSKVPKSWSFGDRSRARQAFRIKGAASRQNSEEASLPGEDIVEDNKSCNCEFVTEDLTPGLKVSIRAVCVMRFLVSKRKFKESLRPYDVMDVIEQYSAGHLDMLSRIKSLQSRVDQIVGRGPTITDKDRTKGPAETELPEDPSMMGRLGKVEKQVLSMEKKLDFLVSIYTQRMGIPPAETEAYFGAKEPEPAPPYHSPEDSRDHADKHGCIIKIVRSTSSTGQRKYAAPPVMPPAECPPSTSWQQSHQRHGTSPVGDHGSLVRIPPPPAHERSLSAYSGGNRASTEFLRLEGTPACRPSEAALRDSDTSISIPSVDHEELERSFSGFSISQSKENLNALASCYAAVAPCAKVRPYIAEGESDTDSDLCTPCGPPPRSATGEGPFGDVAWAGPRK
KCNQ2 block – blocks the rat KCNQ2 potassium channel; B-score at 10 µM; CHO-K1 KCNQ2, FluxOR thallium flux, 20 min; hits give low values; 310,000 tested, 1.1% active; O88943;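 active = fluorescence ratio B-score at most minus 3 library SDs, with starting brightness B-score within 2 library SDs, cut at about -5.5 in these data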
* = called active by the depositor; i = inactive; . = no result shown.

SMILES	KCNQ2 pot	KCNQ2 block
COc1ccccc1OCc1nc2ccccc2[nH]1	.	i
O=C(NC(=S)NNC(=O)c1ccco1)c1ccc(Br)cc1	.	i
COc1cc2nc(Nc3ccc(C)c(C)c3)nc(N)c2cc1OC	.	i
CN(CCC#N)C(=O)COC(=O)c1ccc2c(c1)C(=O)N(C1CCCCC1)C2=O	0.34	i
O=C(N1CCCCC1)C1(S(=O)(=O)c2ccccc2)CC=CC1	0.68	i
CCN(CC)c1ccc(NC(=O)CSc2ccsc2[N+](=O)[O-])c(C)c1	5.5*	i
CCc1ccc(-c2nc(CN3CCCC(C(=O)O)C3)c(C)o2)cc1 (centres undefined)	.	i
O=C(Nc1cccc(F)c1)C1CCCN1C(=O)OCc1ccccc1 (centres undefined)	0.28	i
Cc1ccccc1-c1nc(C(=O)NCC2CCCO2)cc2c1[nH]c1ccccc12 (centres undefined)	.	i
CC1=NN(C(N)=S)C(=O)C1N=Nc1ccc(C)c(Br)c1 (centres undefined)	1.1	i
Oc1ccc2ccccc2c1CN1CCN(c2ccccc2F)CC1	13*	i
Cc1ccc(OCc2nnc(SC(C)C(=O)O)n2-c2ccccc2)cc1 (centres undefined)	0.48	i
NS(=O)(=O)c1ccc(CCNCc2cccnc2)cc1	.	i
Cc1sc2ncn(/N=C/c3ccco3)c(=O)c2c1C	.	i
COc1ccc(NC(=O)CN(C)C(=O)/C=C/c2cn(-c3ccccc3)nc2-c2cccs2)cc1	.	i
C=CCn1c(Cc2cccs2)nnc1SCC(=O)Nc1cc(OC)cc(OC)c1	.	i
Cc1ccccc1/C=C1\CCCc2ccccc2C1=O	.	i
COc1ccc(S(=O)(=O)N2CCCC2)cc1OC	0.02	i
Cc1oc2c(c1C(=O)O)C(=O)c1ccccc1C2=O	0.13	i
CCCOc1ccccc1NC(=O)c1c(-c2ccccc2)noc1C	-6.1	-6.1*
CCC(C)(C)n1nnnc1C(c1cc2ccc(OC)cc2[nH]c1=O)N1CCc2ccccc21 (centres undefined)	-6.1	-6.1*
Cc1nc2ncnn2c(C)c1Cc1cccc(C(F)(F)F)c1	0.45	i
Cc1ccc(S(=O)(=O)N2CCN(CC(=O)NC3CCCc4ccccc43)CC2)cc1C (centres undefined)	-7	-7*
Cc1ccc(-c2nn(-c3ccccc3)cc2NC(=O)c2ccccc2)cc1	-5.7	-5.7*
CN(C)C(=O)c1ccccc1Sc1ccc(Cl)cc1Cl	.	i
SMILES	KCNQ2 pot	KCNQ2 block
CC(=O)c1cc2c(cc1NC(=O)Nc1cccc(Cl)c1)OCCO2	-6.3	-6.3*
N#Cc1nc(COc2cccc(Cl)c2)oc1N1CCN(c2ccccc2)CC1	.	i
N#Cc1ccc(NC(=O)N2CCC(c3nc4c(nnn4Cc4cccc(Cl)c4)c(=O)[nH]3)CC2)cc1	-7.5	-7.5*
CCOc1cccc(-c2c(C(=O)N/N=C/c3cccs3)nnn2-c2nonc2N)c1	0.54	i
CCOC(=O)c1c(C(=O)OCC)c(C)n(CCc2ccccc2)c1C	-5.8	-5.8*
Cc1cccc(C(=O)Nc2ccc(O)c3c(=O)cc(-c4ccccc4Cl)oc23)c1	.	i
CN(C)/C=C(\C#N)C(=O)N/N=C/c1ccccc1	0.27	i
NC[C@@H]1O[C@H](C23CC4CC(CC(C4)C2)C3)Cc2c1ccc(O)c2O	-5.8	-5.8*
COc1ccccc1Nc1ccc(NS(=O)(=O)c2ccc(C(C)=O)cc2)cc1	.	i
CCN(CC)S(=O)(=O)c1ccc(N2CCOCC2)c(NC(=O)c2cc(C)cc(C)c2)c1	-6.2	-6.2*
Cc1ccc2c(c1)N(CCCC(=O)NCCCN1CCCCC1)C(=O)CO2	0.99	i
CCCCc1ccc(NC(=O)CSc2nnc(C)c(=O)n2N)cc1	0.01	i
Cc1ccc2c(CN3C(=O)NC4(CCCCC4)C3=O)cc(=O)oc2c1C	-6.6	-6.6*
Cc1cc(C(=O)Nc2ccccc2C)c2ccccc2n1	.	i
N#Cc1c2ccccc2nc2ccccc12	.	i
Cc1ccc(N2CCN(S(=O)(=O)c3ccc4oc(=O)ccc4c3)CC2)c(C)c1	1.8	i
COC(=O)C(=C/C(C)=C/c1cccnc1)C(=O)OC	1.5	i
COc1cc(OC)c2c(=O)cc(-c3ccccc3)oc2c1	.	i
COc1ccc(C)cc1NC(=O)NCc1ccc(F)cc1	0.02	i
CC(C)CN(/C=N/c1sc2c(c1C#N)CCCCC2)CC(C)C	-6.2	-6.2*
CCCc1nn2c(=O)cc(CSCC(=O)Nc3ccc(OC)cc3)nc2s1	.	i
CCc1nc(Nc2ccc3c(c2)OCCO3)c2oc3ccccc3c2n1	.	i
COc1ccc(/C=C/c2onc(C)c2S(=O)(=O)N2CCC(C(=O)N3CCC(C)CC3)CC2)cc1	.	i
C=CCOc1c(Br)cc(CNc2ccc(NC(=O)C(C)C)c(OC)c2)cc1OCC	6.6*	i
Cc1sc(-n2c(C)ccc2C)c(C#N)c1C	.	i
SMILES	KCNQ2 pot	KCNQ2 block
COC(=O)c1sc2nc(N3CCCCC3)c3c(c2c1N)CCCC3	2	i
COC(=O)c1ccccc1NC(=O)c1cn(-c2ccc(C)c(C)c2)c(=O)c2ccccc12	.	i
Cc1onc(-c2ccccc2Cl)c1C(=O)Nc1ccc(N2CCOCC2)cc1	.	i
CSCCC(NC(=O)/C(=C/c1ccco1)NC(=O)c1ccc(Br)o1)C(=O)O (centres undefined)	.	i
O=c1c2[nH]c3ccccc3c2ncn1CCC1=CCCCC1	.	i
Cc1cc(S(=O)(=O)N2CCCC(N3CCOCC3)C2)c(C)cc1Cl (centres undefined)	0.92	i
CSCCC(NC(=O)COc1ccccc1)C(=O)N1CCN(c2ccccc2O)CC1 (centres undefined)	-6.2	-6.2*
Cc1ccc2nc(-c3ccc(N4C(=O)CC(N5CCN(CCO)CC5)C4=O)cc3)sc2c1 (centres undefined)	-6.3	-6.3*
CC(C)CN(CCNC(=O)CN1C(=O)COc2ccc(S(=O)(=O)N3CCC(C)CC3)cc21)CC(C)C	.	i
C/C(=N\NC(=O)CCC(=O)Nc1ccc(C)c(C)c1)C1CC1	0.18	i
Cc1cccc(N=Cc2cc(Br)cc(Cl)c2O)c1	9.3*	i
CCC(=O)N(Cc1ccco1)c1nc(-c2ccc(OC)cc2)cs1	.	i
CCOc1ccc(S(=O)(=O)N(C)c2ccc(OCC(=O)Nc3nc4ccccc4s3)cc2)cc1	-5.9	-5.9*
COCc1cc(C)nc(SCC(=O)Nc2cc(C(F)(F)F)ccc2N2CCOCC2)c1C#N	-5.6	-5.6*
CSc1nc2ccccc2c(=O)n1C1CCOC(C)(C)C1 (centres undefined)	.	i
O=C(NN=C1c2ccccc2-c2ccccc21)c1cccc(Br)c1	17*	i

Source: PubChem
